Whole data set: some 16,000 sequences, median “rpm ratio (pull-down/input)” near 0.94, cut for the highest 2% near 1.7. The sample as a whole holds a higher share of the highest values than the screen did.
These sequences were tested against T1, MBP-FoxP1dN (Mus musculus, UniProt P58462 326-579) (assay: PD-seq (MBP pull-down with sequencing); 20 mM Tris-HCl pH 7.5, 100 mM NaCl, 1.5 mM MgCl2, 0.4 uM protein, 0.1 uM dsDNA library, 30 min, room temperature, amylose pull-down; high values mean tight binding). Conditions: protein: recombinant; tags: His6-MBP; chain copies: 2; dsDNA, one strand shown.
T1 sequence: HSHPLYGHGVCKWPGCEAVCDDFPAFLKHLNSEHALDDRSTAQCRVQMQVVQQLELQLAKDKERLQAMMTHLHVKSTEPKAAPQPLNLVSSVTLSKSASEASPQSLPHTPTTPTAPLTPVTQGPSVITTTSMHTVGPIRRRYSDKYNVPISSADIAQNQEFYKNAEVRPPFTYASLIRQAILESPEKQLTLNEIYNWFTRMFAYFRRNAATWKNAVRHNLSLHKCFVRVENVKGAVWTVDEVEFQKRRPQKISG
How it was run: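 In Tris pH 7.5 buffer with NaCl and MgCl2, 0.4 µM His6-MBP-tagged mouse FoxP3 or FoxP1 fragment lacking the N-terminus, from E. coli, met 0.1 µM Klenow-filled double-stranded degenerate DNA library for 30 min at room temperature. Three washes on amylose resin followed capture of the complexes, then proteinase K release of DNA, PCR barcoding and Illumina sequencing. Binding is taken as pooled-replicate reads-per-million enrichment of pull-down relative to input.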

Sequence	binding signal
GATGATTGTTCTCCCAGCTGATGAATTCTTGTTGTCGAGTAAACAAATTTTCCTAATCTTTCTGTTCAAGCGCCATCTAC	2.6 RPM ratio (pull-down/input)
GATGATTGTTCTCCCAGCTGATGAATTTGTGTCATCGAGTAAACAAATTTTCCTAATCTTTCTGTTCAAGCGCCATCTAC	1.48 RPM ratio (pull-down/input)
GATGATTGTTCTCCCAGCTGATGAATTAATAATCTCGAGTAAACAAATTTTCCTAATCTTTCTGTTCAAGCGCCATCTAC	1.06 RPM ratio (pull-down/input)
GATGATTGTTCTCCCAGCTGATGAATTGGTTGTGTCGAGTAAACAAATTTTCCTAATCTTTCTGTTCAAGCGCCATCTAC	1.2 RPM ratio (pull-down/input)
GATGATTGTTCTCCCAGCTGATGAATTAGGTGGGTCGAGTAAACAAATTTTCCTAATCTTTCTGTTCAAGCGCCATCTAC	0.78 RPM ratio (pull-down/input)
GATGATTGTTCTCCCAGCTGATGAATTAGAAACTTCGAGTAAACAAATTTTCCTAATCTTTCTGTTCAAGCGCCATCTAC	0.892 RPM ratio (pull-down/input)
GATGATTGTTCTCCCAGCTGATGAATTACTGACCTCGAGTAAACAAATTTTCCTAATCTTTCTGTTCAAGCGCCATCTAC	0.91 RPM ratio (pull-down/input)
GATGATTGTTCTCCCAGCTGATGAATTGTATCTTTCGAGTAAACAAATTTTCCTAATCTTTCTGTTCAAGCGCCATCTAC	1.31 RPM ratio (pull-down/input)
GATGATTGTTCTCCCAGCTGATGAATTCGCGGACTCGAGTAAACAAATTTTCCTAATCTTTCTGTTCAAGCGCCATCTAC	0.757 RPM ratio (pull-down/input)
GATGATTGTTCTCCCAGCTGATGAATTGTGATTATCGAGTAAACAAATTTTCCTAATCTTTCTGTTCAAGCGCCATCTAC	1.74 RPM ratio (pull-down/input)
GATGATTGTTCTCCCAGCTGATGAATTCGGAGCATCGAGTAAACAAATTTTCCTAATCTTTCTGTTCAAGCGCCATCTAC	1 RPM ratio (pull-down/input)
GATGATTGTTCTCCCAGCTGATGAATTTCGTGTTTCGAGTAAACAAATTTTCCTAATCTTTCTGTTCAAGCGCCATCTAC	1.02 RPM ratio (pull-down/input)
GATGATTGTTCTCCCAGCTGATGAATTGACATCCTCGAGTAAACAAATTTTCCTAATCTTTCTGTTCAAGCGCCATCTAC	1.19 RPM ratio (pull-down/input)
GATGATTGTTCTCCCAGCTGATGAATTTGCTATTTCGAGTAAACAAATTTTCCTAATCTTTCTGTTCAAGCGCCATCTAC	1.17 RPM ratio (pull-down/input)
GATGATTGTTCTCCCAGCTGATGAATTGTTATAATCGAGTAAACAAATTTTCCTAATCTTTCTGTTCAAGCGCCATCTAC	1.59 RPM ratio (pull-down/input)
GATGATTGTTCTCCCAGCTGATGAATTGTACAAATCGAGTAAACAAATTTTCCTAATCTTTCTGTTCAAGCGCCATCTAC	1.35 RPM ratio (pull-down/input)
GATGATTGTTCTCCCAGCTGATGAATTGAGATGCTCGAGTAAACAAATTTTCCTAATCTTTCTGTTCAAGCGCCATCTAC	1.07 RPM ratio (pull-down/input)

Sequence	binding signal
GATGATTGTTCTCCCAGCTGATGAATTGTTGGTTTCGAGTAAACAAATTTTCCTAATCTTTCTGTTCAAGCGCCATCTAC	1.89 RPM ratio (pull-down/input)
GATGATTGTTCTCCCAGCTGATGAATTAAATGTTTCGAGTAAACAAATTTTCCTAATCTTTCTGTTCAAGCGCCATCTAC	1.3 RPM ratio (pull-down/input)
GATGATTGTTCTCCCAGCTGATGAATTGTTGCTGTCGAGTAAACAAATTTTCCTAATCTTTCTGTTCAAGCGCCATCTAC	2 RPM ratio (pull-down/input)
GATGATTGTTCTCCCAGCTGATGAATTCTTTGTATCGAGTAAACAAATTTTCCTAATCTTTCTGTTCAAGCGCCATCTAC	1.21 RPM ratio (pull-down/input)
GATGATTGTTCTCCCAGCTGATGAATTCAAAACATCGAGTAAACAAATTTTCCTAATCTTTCTGTTCAAGCGCCATCTAC	1.99 RPM ratio (pull-down/input)
GATGATTGTTCTCCCAGCTGATGAATTTGGCAGCTCGAGTAAACAAATTTTCCTAATCTTTCTGTTCAAGCGCCATCTAC	0.875 RPM ratio (pull-down/input)
GATGATTGTTCTCCCAGCTGATGAATTACAAGGTTCGAGTAAACAAATTTTCCTAATCTTTCTGTTCAAGCGCCATCTAC	1.09 RPM ratio (pull-down/input)
GATGATTGTTCTCCCAGCTGATGAATTGTTTTCCTCGAGTAAACAAATTTTCCTAATCTTTCTGTTCAAGCGCCATCTAC	2.36 RPM ratio (pull-down/input)
GATGATTGTTCTCCCAGCTGATGAATTTGCTTCTTCGAGTAAACAAATTTTCCTAATCTTTCTGTTCAAGCGCCATCTAC	1.02 RPM ratio (pull-down/input)
GATGATTGTTCTCCCAGCTGATGAATTTTTTACTTCGAGTAAACAAATTTTCCTAATCTTTCTGTTCAAGCGCCATCTAC	1.05 RPM ratio (pull-down/input)
GATGATTGTTCTCCCAGCTGATGAATTGCTATTGTCGAGTAAACAAATTTTCCTAATCTTTCTGTTCAAGCGCCATCTAC	2.28 RPM ratio (pull-down/input)
GATGATTGTTCTCCCAGCTGATGAATTGTCACGGTCGAGTAAACAAATTTTCCTAATCTTTCTGTTCAAGCGCCATCTAC	0.924 RPM ratio (pull-down/input)
GATGATTGTTCTCCCAGCTGATGAATTGCTTCGCTCGAGTAAACAAATTTTCCTAATCTTTCTGTTCAAGCGCCATCTAC	0.992 RPM ratio (pull-down/input)
GATGATTGTTCTCCCAGCTGATGAATTCTGTGTATCGAGTAAACAAATTTTCCTAATCTTTCTGTTCAAGCGCCATCTAC	1.79 RPM ratio (pull-down/input)
GATGATTGTTCTCCCAGCTGATGAATTTATATGATCGAGTAAACAAATTTTCCTAATCTTTCTGTTCAAGCGCCATCTAC	1.14 RPM ratio (pull-down/input)
GATGATTGTTCTCCCAGCTGATGAATTACCGCGATCGAGTAAACAAATTTTCCTAATCTTTCTGTTCAAGCGCCATCTAC	0.929 RPM ratio (pull-down/input)

Reference: publication PMC12820563, “FoxP3 forms a head-to-head dimer in vivo and stabilizes its multimerization on adjacent microsatellites”
